Measurements from PubChem BioAssay AID1159580 (chemical genetic matrix, 2015).
Values joined by “and” are separate entries in the source; they are usually repeats but may differ in a detail not shown here. Equal entries are not always repeated. About 2,000 (36%) of roughly 5,500 compounds were called active. Inconclusive results (about 18%) are left out. No stated cut-off is given here; in the data, active means normalized growth mostly below about 0.91 (no sharp cut-off); inconclusive means no clear call, values can overlap the other calls; inactive means mostly above about 0.92. Some of the results follow.

Assay: chemical genetic growth profiling, strain panel (AID 1159580);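 further: tested at 20 µM; growth read once vehicle control cultures reached saturation at 30 °C; 1 = growth at the plate median or of vehicle wells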
Conditions: S. cerevisiae deletion strains, growth OD

Measured: normalized growth

CC1COc2c(N3CCN(C)CC3)c(F)cc3c(=O)c(C(=O)O)cn1c23 (stereo not drawn)
inactive: locus YAL013W, strain DEP1, stronger effect = lower value 0.993 | locus YAL021C, strain ccr4, stronger effect = lower value 0.99 | locus YAL026C, strain drs2, stronger effect = lower value 0.987 | locus YAL030W, strain snc1, stronger effect = lower value 0.988 | locus YAL040C, strain CLN3, stronger effect = lower value 1.03 | locus YBL061C, strain skt5, stronger effect = lower value 0.983 | locus YBR009C, strain hhf1, stronger effect = lower value 1 | locus YBR021W, strain FUR4, stronger effect = lower value 1.01 | locus YBR023C, strain chs3, stronger effect = lower value 0.98 | locus YBR171W, strain sec66, stronger effect = lower value 0.964 | locus YBR229C, strain ROT2, stronger effect = lower value 1.01 | locus YBR231C, strain swc5, stronger effect = lower value 0.991 | locus YBR279W, strain paf1, stronger effect = lower value 0.992 | locus YCL011C, strain gbp2, stronger effect = lower value 0.98 | locus YCL016C, strain dcc1, stronger effect = lower value 0.985 | locus YCL029C, strain bik1, stronger effect = lower value 1.01 | locus YCL061C, strain MRC1 (second series), stronger effect = lower value 1 | locus YCL061C, strain MRC1, stronger effect = lower value 0.982 | locus YCL069W, strain vba3, stronger effect = lower value 0.99 | locus YCR088W, strain abp1, stronger effect = lower value 0.986 | locus YDL005C, strain med2, stronger effect = lower value 0.974 | locus YDL035C, strain GPR1, stronger effect = lower value 1.03 | locus YDL040C, strain nat1, stronger effect = lower value 0.988 | locus YDL074C, strain BRE1, stronger effect = lower value 1.02 | locus YDL101C, strain DUN1, stronger effect = lower value 1.01 | locus YDL134C, strain PPH21, stronger effect = lower value 1.01 | locus YDL185W, strain tfp1, stronger effect = lower value 1.05 | locus YDL192W, strain arf1, stronger effect = lower value 1.01 | locus YDR001C, strain nth1, stronger effect = lower value 0.982 | locus YDR069C, strain doa4, stronger effect = lower value 1.01 | locus YDR101C, strain arx1, stronger effect = lower value 1 | locus YDR137W, strain rgp1, stronger effect = lower value 0.954 | locus YDR159W, strain sac3, stronger effect = lower value 1.01 | locus YDR162C, strain NBP2, stronger effect = lower value 1.01 | locus YDR195W, strain ref2 0.996 | locus YDR297W, strain sur2, stronger effect = lower value 0.985 | locus YDR318W, strain mcm21, stronger effect = lower value 1.01 | locus YDR334W, strain swr1, stronger effect = lower value 0.975 | locus YDR335W, strain msn5, stronger effect = lower value 0.997 | locus YDR363W, strain ESC2, stronger effect = lower value 1.01 | locus YDR388W, stronger effect = lower value 1.01 | locus YDR392W, strain spt3, stronger effect = lower value 0.903 | locus YDR502C, strain sam2, stronger effect = lower value 1.01 | locus YEL003W, strain gim4, stronger effect = lower value 1 | locus YEL037C, strain rad23, stronger effect = lower value 0.979 | locus YEL061C, strain CIN8 (second series), stronger effect = lower value 0.985 | locus YEL061C, strain CIN8, stronger effect = lower value 1.01 | locus YER002W, strain NOP16, stronger effect = lower value 0.981 | locus YER015W, strain faa2, stronger effect = lower value 0.99 | locus YER016W, strain bim1, stronger effect = lower value 1.01 | locus YER110C, stronger effect = lower value 1.02 | locus YER111C, strain swi4, stronger effect = lower value 0.983 | locus YER155C, strain BEM2 (second series), stronger effect = lower value 0.978 | locus YER155C, strain BEM2, stronger effect = lower value 1.01 | locus YER167W, strain BCK2, stronger effect = lower value 1.01 | locus YFR010W, strain ubp6, stronger effect = lower value 0.978 | locus YGL078C, strain dbp3, stronger effect = lower value 1.01 | locus YGL086W, strain mad1, stronger effect = lower value 1 | locus YGL167C, strain pmr1, stronger effect = lower value 0.985 | locus YGL173C, strain kem1, stronger effect = lower value 0.975 | locus YGL227W, strain vid30, stronger effect = lower value 0.991 | locus YGL240W, strain doc1, stronger effect = lower value 0.996 | locus YGL248W, strain PDE1, stronger effect = lower value 1 | locus YGL253W, strain hxk2, stronger effect = lower value 0.995 | locus YGR135W, strain pre9, stronger effect = lower value 1.01 | locus YGR229C, strain SMI1, stronger effect = lower value 1.03 | locus YGR252W, strain gcn5, stronger effect = lower value 1.01 | locus YHR013C, strain ard1, stronger effect = lower value 0.961 | locus YHR027C, strain rpn1, stronger effect = lower value 0.986 | locus YHR030C, strain SLT2, stronger effect = lower value 1.01 and 0.988 | locus YHR079C, strain IRE1 (second series), stronger effect = lower value 1.01 | locus YHR079C, strain IRE1, stronger effect = lower value 0.988 | locus YHR094C, strain hxt1, stronger effect = lower value 1.02 | locus YHR129C, strain ARP1, stronger effect = lower value 1 | locus YHR142W, strain chs7, stronger effect = lower value 0.956 | locus YHR200W, strain rpn10, stronger effect = lower value 1.01 | locus YIL066C, strain RNR3, stronger effect = lower value 1.01 | locus YIL073C, strain SPO22, stronger effect = lower value 1.1 | locus YIL125W, strain kgd1, stronger effect = lower value 1.01 | locus YIR030C, strain dcg1, stronger effect = lower value 1.01 | locus YJL092W, strain hpr5, stronger effect = lower value 0.983 | locus YJL095W, strain BCK1 (second series), stronger effect = lower value 0.993 | locus YJL095W, strain BCK1, stronger effect = lower value 1 and 0.976 | locus YJL115W, strain asf1, stronger effect = lower value 0.971 | locus YJL129C, strain trk1, stronger effect = lower value 0.987 | locus YJL134W, strain LCB3, stronger effect = lower value 1.01 | locus YJL154C, strain vps35, stronger effect = lower value 0.982 | locus YJL164C, strain tpk1, stronger effect = lower value 0.987 | locus YJL166W, strain qcr8, stronger effect = lower value 0.969 | locus YJL168C, strain set2, stronger effect = lower value 1.01 | locus YJL187C, strain SWE1 (second series), stronger effect = lower value 1 | locus YJL187C, strain SWE1, stronger effect = lower value 0.987 | locus YJR043C, strain POL32, stronger effect = lower value 1.02
